Drawing on PubChem BioAssay (NCI), this text covers growth for eight compounds.

What all share (assay): NCI-60 one-dose screen, 48 h (100 = growth as untreated, 0 = no growth, -100 = all killed)
In one test the test system is HCT-15 colon. Conditions: 10 µM unless noted.
The subject of the next test is HT29 colon. Conditions: 10 µM unless noted.
The next test relates to SNB-75 CNS. Conditions: 10 µM unless noted.
For another test, the system named is SNB-19 CNS. Conditions: 10 µM unless noted.
The subject of a further test is U251 CNS. The following applies: 10 µM unless noted.
The subject of the next test is PC-3 prostate. The following applies: 10 µM unless noted.
In a further test the test system is SK-MEL-5 melanoma. The following applies: 10 µM unless noted.
The next test deals with UACC-62 melanoma. The following applies: 10 µM unless noted.
The test system of the next test is SK-MEL-28 melanoma. The following applies: 10 µM unless noted.
For a further test, the system named is SK-MEL-2 melanoma. The following applies: 10 µM unless noted.
The subject of the next test is EKVX NSCLC. Conditions: 10 µM unless noted.
The test system of a further test is SN12C renal. Conditions: 10 µM unless noted.
The subject of another test is UO-31 renal. Conditions: 10 µM unless noted.
A further test concerns TK-10 renal. Conditions: 10 µM unless noted.
The subject of a further test is ACHN renal. The following applies: 10 µM unless noted.
The next test relates to CAKI-1 renal. The following applies: 10 µM unless noted.
In another test the test system is A498 renal. The following applies: 10 µM unless noted.
The next test concerns CCRF-CEM leukemia. The following applies: 10 µM unless noted.
In another test the test system is MOLT-4 leukemia. The following applies: 10 µM unless noted.
The subject of a further test is LOX IMVI melanoma. Conditions: 10 µM.

Compounds without any hit were thinned out: in the full panel of roughly 83,000, 20% have a hit.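 48-hour exposure, single concentration, 96-well plates; percent growth endpoint where 0 means no net growth. Active: below 10.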 Values without a mark were called inactive. The source made the active and inactive calls.

As for `S=C(NCCc1ccccc1)Nc1ccc(OCc2nc3ccccc3[nH]2)cc1`, the growth in the test with HCT-15 colon was 98%; with HT29 colon it was 108%; with SNB-75 CNS, 103%; in the test with SNB-19 CNS, 102%; with U251 CNS, 99.7%; with PC-3 prostate, 105%. In addition, the growth was 102% in the test on SK-MEL-5 melanoma; 93.1% in the test with UACC-62 melanoma; 110% with SK-MEL-28 melanoma; 121% in the test on SK-MEL-2 melanoma; 101% in the test on EKVX NSCLC; 96.8% with SN12C renal. The growth with UO-31 renal was 84.3%; with TK-10 renal it was 112%; with ACHN renal, 104%; with CAKI-1 renal it was 87.3%; in the test on A498 renal, 111%; in the test with CCRF-CEM leukemia it was 96.7%. In the test on MOLT-4 leukemia, the growth was 100%.
For the compound `COc1ccc(NC(=O)Cn2c(O)c(N=Nc3ccc(S(N)(=O)=O)cc3)c3ccccc32)cc1`, the growth in the test with HCT-15 colon is 79%; in the test with HT29 colon it was -2.87% (active); with SNB-75 CNS, 59.7%; in the test on SNB-19 CNS, 23%; in the test with U251 CNS, -32.5% (active); in the test on PC-3 prostate, 14.4%. Also, the growth in the test on SK-MEL-5 melanoma was 62.3%; with UACC-62 melanoma, 20.7%; in the test on SK-MEL-28 melanoma, 26.7%; with SK-MEL-2 melanoma it was 50.6%; in the test on EKVX NSCLC, 62%; in the test with SN12C renal, 60%. The growth with UO-31 renal was 84.1%; in the test on TK-10 renal, 75.9%; in the test on ACHN renal, 35.2%; in the test on CAKI-1 renal it was 27.4%; in the test on A498 renal, 103%; with CCRF-CEM leukemia, 85.3%. In the test on MOLT-4 leukemia, the growth is 73.6%.
For the compound `O=c1oc2ccccc2cc1-c1csc(N2N=C(c3ccccc3)CC2c2ccc(N3CCOCC3)cc2)n1` (stereo unspecified), the growth is 96.6% with HCT-15 colon; 117% with HT29 colon; 101% in the test on SNB-75 CNS; 116% with SNB-19 CNS; 109% in the test with U251 CNS; 102% in the test on PC-3 prostate. Further, the growth in the test with SK-MEL-5 melanoma is 105%; in the test with UACC-62 melanoma, 92.2%; in the test on LOX IMVI melanoma, 86.7%; in the test with SK-MEL-28 melanoma, 109%; in the test on SK-MEL-2 melanoma, 101%; in the test on UO-31 renal it was 73.8%. Moreover, the growth in the test on TK-10 renal was 159%; in the test with ACHN renal it was 99.2%; in the test with CAKI-1 renal, 90.6%; in the test on A498 renal, 153%; with CCRF-CEM leukemia, 96.6%; in the test with MOLT-4 leukemia it was 95.9%.
With `COc1ccc(NC(=O)[C@H](CO)NC(=O)OC(C)(C)C)cc1C(=O)Nc1cccc(C2CC(=O)c3c(cc(OC)c(OC)c3OC)O2)c1` (stereo partly specified), the growth in the test on HCT-15 colon was 33%; with HT29 colon it was 49.4%; in the test on SNB-75 CNS, 51.4%; in the test on SNB-19 CNS it was 69.2%; in the test on U251 CNS, 61.9%; in the test with PC-3 prostate, 49.8%. Moreover, the growth with SK-MEL-5 melanoma was 27.9%; in the test on UACC-62 melanoma, 49.1%; in the test on SK-MEL-28 melanoma, 71.4%; with SK-MEL-2 melanoma, 53.1%; with EKVX NSCLC it was 81.2%; in the test on SN12C renal, 49%. Further, the growth with UO-31 renal is 40.4%; in the test with TK-10 renal it was 103%; in the test with ACHN renal it was 56.2%; with CAKI-1 renal, 38.6%; in the test on A498 renal, 105%; in the test on CCRF-CEM leukemia it was 23.3%. Further, in the test on MOLT-4 leukemia, the growth is 16.2%.
On to `CSc1ccccc1NC(=O)c1ccc2nnn(/C(C#N)=C/c3ccccn3)c2c1`, for which the growth is -79.9% (active) in the test with HCT-15 colon; -92.1% (active) in the test on HT29 colon; 67.9% in the test on SNB-75 CNS; 0.0552% (active) in the test with SNB-19 CNS; -90.9% (active) with U251 CNS; -71% (active) in the test on PC-3 prostate. The growth with SK-MEL-5 melanoma is -98.9% (active); with UACC-62 melanoma, -98.8% (active); in the test with SK-MEL-28 melanoma, -99.2% (active); in the test on SK-MEL-2 melanoma, -86.4% (active); in the test on EKVX NSCLC, -95.6% (active); in the test with SN12C renal it was -99% (active). The growth was -100% (active) in the test on UO-31 renal; -98.6% (active) in the test with TK-10 renal; -100% (active) in the test on ACHN renal; -88.2% (active) in the test on CAKI-1 renal; 82.9% in the test on A498 renal; -27.5% (active) with CCRF-CEM leukemia. In the test with MOLT-4 leukemia, the growth is -27.9% (active).
For the compound `COc1ccc(C2=NN(c3ccccc3)C(c3ccc(OC)c(OCc4ccccc4)c3)C2)cc1OC` (stereo unspecified), the growth was 83.8% in the test on HCT-15 colon; 70.5% in the test with HT29 colon; 90.6% in the test with SNB-75 CNS; 88.1% in the test on SNB-19 CNS; 92.4% in the test on U251 CNS; 98% in the test with PC-3 prostate. Further, the growth in the test with SK-MEL-5 melanoma was 94.1%; with UACC-62 melanoma it was 81.8%; in the test with SK-MEL-28 melanoma it was 115%; in the test on SK-MEL-2 melanoma, 94.1%; with EKVX NSCLC it was 92.4%; in the test with SN12C renal, 104%. The growth with UO-31 renal was 91.7%; in the test with TK-10 renal, 125%; in the test with ACHN renal, 110%; in the test with CAKI-1 renal, 76.7%; with A498 renal, 101%; in the test on CCRF-CEM leukemia, 106%. The growth with MOLT-4 leukemia was 97%.
For the compound `CN(C)c1nc(NCCNS(=O)(=O)c2ccc(C(=O)/C=C/c3ccc(F)cc3)cc2)nc(Nc2ccc(F)cc2)n1`, the growth was -91.7% (active) in the test on HCT-15 colon; -100% (active) in the test on HT29 colon; -16.4% (active) with SNB-75 CNS; -74.8% (active) with SNB-19 CNS; -100% (active) with U251 CNS; -75.2% (active) with PC-3 prostate. Also, the growth with SK-MEL-5 melanoma was -99.6% (active); in the test with UACC-62 melanoma it was -97.1% (active); in the test with LOX IMVI melanoma it was -100% (active); in the test on SK-MEL-28 melanoma, -100% (active); with SK-MEL-2 melanoma it was -90.2% (active); in the test on SN12C renal, -99.8% (active). In addition, the growth was -49.1% (active) with UO-31 renal; -41.4% (active) in the test with TK-10 renal; -81.2% (active) in the test with ACHN renal; -51.9% (active) with CAKI-1 renal; 9.88% (active) with A498 renal; 4.06% (active) in the test on CCRF-CEM leukemia. Further, the growth in the test with MOLT-4 leukemia is -17.2% (active).
In the case of `C=C1CC[C@@H]2[C@]3(C)COC(c4cn[nH]c4-c4ccccc4)O[C@@H]3CC[C@@]2(C)[C@@H]1C/C=C1/C(=O)OCC1O` (stereo partly specified), the growth in the test with HCT-15 colon is -81% (active); with HT29 colon, -79% (active); with SNB-75 CNS, 105%; with SNB-19 CNS it was 45.3%; with U251 CNS, -18.6% (active); with PC-3 prostate, 33.3%. Besides, the growth was -77.2% (active) with SK-MEL-5 melanoma; -12.7% (active) with UACC-62 melanoma; -55.2% (active) in the test on SK-MEL-28 melanoma; 73.8% with SK-MEL-2 melanoma; -45.2% (active) in the test with EKVX NSCLC; 21.9% in the test with SN12C renal. Further, the growth with UO-31 renal was -0.824% (active); with TK-10 renal, -8.55% (active); in the test with ACHN renal it was 11%; in the test with CAKI-1 renal, 11.4%; with A498 renal, 137%; in the test with CCRF-CEM leukemia it was 2.72% (active). For the same compound, in the test on MOLT-4 leukemia, the growth is 4.6% (active).
